# According to PubChem BioAssay AID743382 (National Center for Advancing Translational Sciences (NCATS), 2014):
# Activity calls are given as the source filed them. Calls come from the whole dose curve.
# Test: qHTS for Inhibitors of PI5P4K: BT474 Cell Proliferation Assay for Probe SAR
# Details: CellTiter-Glo ATP luminescence, 72 h
# Excerpt: In addition to finding PI5P, we discovered the type II phosphatidylinositol 5-phosphate 4-kinase (PI5P4K) family (alpha, beta, gamma isoforms) that catalyze the conversion of PI5P to PI(4,5)P2. Alternatively, PI(4,5)P2 can also be synthesized through phosphatidylinositol-4-phosphate (PI4P) by the type I phosphatidylinositol 4-phosphate 5-kinases (PI4P5K). These PI5P4K enzymes therefore represent one way by which cells can regulate endogenous PI5P levels and play important roles in insulin signaling and in stress responses. […] A qHTS PI5P4K-alpha ADP-Glo assay was developed to identify specific modulators of human PI5P4K, phosphatidylinositol-5-phosphate 4-kinase (Type II PIPK). […]
# BT474 cells were cultured in DMEM with 10% FBS and plated in 1536-well white solid-bottom tissue-culture treated plates at a density of 500 cells per 5 microL well. […] After 72 hours of incubation at 37 degrees C 5% CO2 the level of ATo was measured using the Cell Titer Glo luciferase-coupled ATP detection system from Promega. This assays monitors cells by quantitating the amount of ATP present by luciferase, which in the presence of ATP converts pro-luciferin into the luminescent luciferin product. A compound that inhibits cell proliferation would result in a decrease in luminescence. […] The luminescence was read on a Viewlux (Perkin Elmer) plate reader.
row,SMILES,Potency
1,O=C1Nc2ccc(C(=O)c3ccco3)cc2/C1=C/c1cc(Cl)c(O)c(Cl)c1,10.5 µM (active)
